Assay outcomes deposited in PubChem BioAssay by several laboratories.
PAFAH2 inh – inhibitors of human PAFAH2; Q99487; recombinant PAFAH2, FP-rhodamine activity probe, fluorescence polarization; inhibition, % at 3.39 µM; 0.99% of 340,000 active;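 active = inhibition above the mean over all tested compounds plus 3 SD, cut at about 30% in these data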;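 also: inhibitors block probe labeling of enzyme so polarization drops; 0% = enzyme with DMSO and 100% = wells lacking PAFAH2 protein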
pPAFAH inh – inhibitors of human plasma PAF acetylhydrolase (pPAFAH). 1.5% of 330,000 active. Q13093. inhibition, % at 3.39 µM. recombinant pPAFAH, FP-rhodamine probe fluorescence polarization. AID 463082;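 active = inhibition above the mean inhibition across the screen plus 3 SD, cut at about 25% in these data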;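 also: inhibitors block binding of the rhodamine activity-based probe so polarization drops; 0% = enzyme with DMSO and 100% = wells lacking pPAFAH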
ATG4B inhibitor – inhibitors of human ATG4B cysteine protease | Q9Y4P1 | ATG4B cleavage of LC3-PLA2, NBD-HPC fluorescence, 1 h | inhibition, % at 8.33 µM | 0.51% of 340,000 active; in the data active = inhibition above about 40%
Target sequence (Q9Y4P1 whole entry, looked up): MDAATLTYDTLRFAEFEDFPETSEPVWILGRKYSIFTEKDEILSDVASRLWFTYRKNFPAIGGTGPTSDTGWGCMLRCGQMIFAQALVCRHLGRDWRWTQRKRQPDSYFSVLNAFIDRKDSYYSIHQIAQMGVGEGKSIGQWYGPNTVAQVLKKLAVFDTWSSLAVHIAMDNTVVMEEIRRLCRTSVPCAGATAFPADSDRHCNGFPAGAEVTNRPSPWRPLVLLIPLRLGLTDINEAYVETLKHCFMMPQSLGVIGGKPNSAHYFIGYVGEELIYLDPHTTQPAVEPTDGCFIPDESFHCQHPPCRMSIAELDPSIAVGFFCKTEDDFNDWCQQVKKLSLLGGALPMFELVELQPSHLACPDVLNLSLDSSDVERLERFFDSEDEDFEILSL
PAFAH1B3 FP inh – PAFAH1B3 (human) inhibition. Q15102. inhibition, % at 3.39 µM. 0.28% of 340,000 active. recombinant PAFAH1B3, FP-rhodamine probe, fluorescence polarization. AID 492972;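 active = inhibition above the screen-wide average of all tested compounds plus 3 SD, cut at about 25% in these data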;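 also: 0% = enzyme with DMSO only and 100% = wells lacking PAFAH1B3 protein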
Target sequence (Q15102 whole entry, looked up): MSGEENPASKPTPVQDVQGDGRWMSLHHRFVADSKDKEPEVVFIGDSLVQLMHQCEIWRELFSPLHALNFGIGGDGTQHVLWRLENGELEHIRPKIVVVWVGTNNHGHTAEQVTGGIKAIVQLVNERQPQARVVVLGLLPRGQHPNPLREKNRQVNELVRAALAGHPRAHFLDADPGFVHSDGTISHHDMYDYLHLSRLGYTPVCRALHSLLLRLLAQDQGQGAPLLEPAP
PAFAH1B2 inh – PAFAH1B2 (human) inhibition; inhibition, % at 3.39 µM; recombinant PAFAH1B2, FP-rhodamine activity probe, fluorescence polarization; P68402; 1.2% of 340,000 active; AID 492953;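 active = inhibition above the mean of all tested compounds plus 3 SD, cut at about 24% in these data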;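 also: 0% = enzyme with DMSO and 100% = wells lacking PAFAH1B2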
DAGLB inh – blocks human DAGLB lipase activity; AID 504411; HEK293T DAGLB membrane lysate, EnzChek fluorogenic substrate; inhibition, % at 5.17 µM; 0.059% of 340,000 active; Q8NCG7; in the data active = inhibition above about 34%;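 also: 0% = enzyme with vehicle and 100% = wells lacking enzyme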
An asterisk follows results filed as active; i = inactive; nt = no result shown. In the library only some 3% were active in any assay of this set; here they are far more common.

SMILES	PAFAH2 inh	pPAFAH inh	ATG4B inhibitor	PAFAH1B3 FP inh	PAFAH1B2 inh	DAGLB inh
CC(Nc1nc(N2CCNCC2)nc2ccccc12)c1ccccc1 (stereo not drawn)	1.2	2.3	-12.9	-0.8	3.7	1.4
COc1ccc(/C(N)=N/OC(=O)Cc2ccc(C)cc2)cc1	10.1	5.5	-11.9	1.9	8.6	-22.1
COC(=O)C1=CN(c2cccc(C)c2)C=C(C(=O)OC)C1c1cc(OC)c(O)c([N+](=O)[O-])c1	7.0	29.2*	1.7	11.4	16.3	24.1
CC(C)c1ccc(NC(=O)COC(=O)/C=C/c2cccc([N+](=O)[O-])c2)cc1	3.7	5.8	-4.6	1.6	-2.4	-4.0
COc1ccccc1NS(=O)(=O)c1cccc(C(=O)NCC(c2ccccc2OC)N2CCCC2)c1 (stereo not drawn)	3.9	2.6	4.0	4.6	1.0	0.8
O=S(=O)(/C=C/c1ccccc1)N1CCN(c2nc(-c3ccccc3)nc3ccccc23)CC1	-4.4	-2.9	-3.9	-2.1	-1.7	-5.8
Cc1ccc(Nc2cc(C)nn2-c2nc(C)cc(=O)[nH]2)cc1	4.3	29.9*	-3.2	3.4	-2.5	7.7
CC(=O)c1ccc(NC(=O)C(C)n2c3ccccc3c3nc(=O)cc(C)n32)cc1 (stereo not drawn)	0.1	-3.9	-4.3	-2.2	-0.8	-1.5
CCc1nc(SCC(=O)N2c3ccccc3CC2C)c2c(C)c(C)sc2n1 (stereo not drawn)	3.6	-13.0	82.6*	-7.2	-3.0	-32.3
Cc1cccc(NC(=S)N(Cc2ccc(Br)cc2)Cc2ccc(C(=O)O)cc2)c1	-2.9	3.5	-8.8	-6.9	3.5	3.1
CN(Cc1nccs1)C(=O)C1CCC(=O)N(Cc2ccccc2F)C1 (stereo not drawn)	-2.0	4.1	5.0	2.4	1.3	-0.5
O=C(OCCOc1cccc(Cl)c1)c1cc(S(=O)(=O)N2CCOCC2)ccc1F	5.4	31.0*	-3.1	9.8	2.1	-4.8
COC1=C(N)C(=O)c2nc(-c3nc(C(=O)O)c(C)c(-c4ccc(OC)c(OC)c4O)c3N)ccc2C1=O	nt	0.6	68.8*	nt	nt	nt
Nc1cc2cccnc2cc1Cl	43.9*	nt	0.3	36.9*	21.2	7.3
CCN(CC(=O)Nc1ccc(OC)cc1)C(=O)c1ccc(N2CCCC2=O)cc1	-8.5	2.6	-5.6	17.4	9.7	1.6
O=C(C1CC(=O)N(c2ccc3c(c2)OCCO3)C1)N1CCN(S(=O)(=O)c2cccc(F)c2)CC1 (stereo not drawn)	15.3	nt	-6.8	7.4	4.0	-5.4
COc1cc(/C=N/N2CCCCC2)cc([N+](=O)[O-])c1O	6.0	28.5*	5.2	10.9	-0.6	1.6
COC(=O)CCN1CCN(S(=O)(=O)c2ccccc2Br)CC1	6.4	2.6	2.4	7.8	5.7	1.0
Cn1c(=O)c(NCCO)c2c3c(cccc31)C(=O)c1ccccc1-2	58.4*	95.2*	i	41.0*	40.8*	-165.8
COc1ccc(/C=C/C(=O)OCC(=O)Nc2ccc(S(N)(=O)=O)cc2)cc1OC	2.3	-0.3	-8.1	-1.4	5.2	-1.7
CCOc1cc(Br)cc(/C=C2\SC(=Nc3ccccc3)NC2=O)c1O	11.9	24.6*	10.8	6.7	6.0	5.0
O=C(COC(=O)CCC1CCCC1)Nc1cccc(S(=O)(=O)N2CCOCC2)c1	14.9	25.5*	-14.3	-1.9	-1.7	-2.6
CCC(=O)Nc1ccc2c(c1)N(C(C)=O)c1ccccc1CC2	3.1	-1.5	5.9	4.5	1.8	1.0
COc1cccc(/C=N/N2CCN(c3ccc(Cl)cc3)CC2)c1OC	-0.2	5.0	-8.8	5.0	33.4*	-9.8
CCc1ccc(NC(=O)Cc2c(C(=O)O)n(C)c3ccccc23)cc1	6.1	10.7	3.2	4.0	3.1	5.9
SMILES	PAFAH2 inh	pPAFAH inh	ATG4B inhibitor	PAFAH1B3 FP inh	PAFAH1B2 inh	DAGLB inh
COc1cccc(N=Nc2c(N)[nH]n3c(=O)c4c(nc23)CCCC4)c1	nt	29.9*	-12.9	nt	nt	nt
CC(=O)Nc1ccc(NC(=O)COC(=O)c2n[nH]c3ccccc23)cc1	-0.7	-0.6	-4.6	5.3	-1.7	-0.7
Cc1cnc(C(=O)OCC(=O)Nc2ccc(C)c(S(=O)(=O)N(C)C)c2)cn1	4.6	-3.1	-8.8	8.2	-1.4	-2.8
Cc1csc(=O)n1CCC(=O)OCC(=O)N(CC(C)C)c1c(N)n(Cc2ccccc2)c(=O)[nH]c1=O	-4.9	26.5*	-6.1	13.2	4.1	0.2
Cn1c(=O)c(NCCc2ccccc2)c2c3c(cccc31)C(=O)c1ccccc1-2	167.5*	142.3*	-77.7	164.9*	146.6*	i
Cc1ccc(CS(=O)(=O)c2cn(CC(=O)Nc3ccon3)c3ccccc23)cc1	-2.3	13.1	-8.7	-1.1	0.8	-0.3
O=C(COC(=O)C1(c2ccc(F)cc2)CCCC1)N1CCN(C(=O)c2ccco2)CC1	5.4	3.5	-4.3	11.0	33.4*	0.3
O=c1c2c(nc3cc(-c4ccccc4Cl)[nH]n13)CCS2	22.1	14.1	4.9	3.5	3.3	4.8
COc1ccc(C(=O)c2sc3nc(-c4ccccc4)ccc3c2N)cc1OC	7.9	29.6*	-21.6	1.6	8.1	-12.7
Cc1ccc(S(=O)(=O)N2CCCC2c2nc3ccccc3s2)cc1 (stereo not drawn)	6.9	31.2*	-0.6	3.5	7.3	-2.6
CC1C/C(=N/N=C2/NC(=O)CS2)CC(C)(C)C1 (stereo not drawn)	-5.1	3.5	-1.6	-3.6	75.8*	0.8
Cc1cccc(NS(=O)(=O)c2cccc(C(=O)NCC(c3ccco3)N3CCCCC3)c2)c1 (stereo not drawn)	-3.4	32.7*	-3.1	-4.3	-0.4	-5.3
COc1ccc(S(=O)(=O)CCC(=O)Nc2cccc(OC)c2)cc1	nt	1.3	nt	nt	nt	nt
Cc1ccc(C2SCC(=O)N2Cc2ccccc2)cc1 (stereo not drawn)	5.8	3.3	-0.4	5.0	28.6*	-3.1
COC(=O)CCc1c(C)c(C(=O)c2ccc(F)cc2)c2ccccn12	5.4	8.2	8.6	7.0	4.1	0.4
S=c1[nH]nc(Cc2noc3ccccc23)n1-c1ccccc1	5.0	0.9	-1.8	7.2	6.5	1.5
C/C(=N\NC(=O)c1cccs1)c1ccc2c(c1)OCO2	nt	28.3*	7.0	nt	nt	nt
CC(=O)NCCc1nc2cc(NC(=O)c3cccc([N+](=O)[O-])c3)ccc2n1C	-4.6	nt	7.3	5.2	5.0	-0.3
CC1CCN(S(=O)(=O)c2ccc(N=NC3=C(O)CC(C)(C)CC3=O)cc2)CC1	-7.1	2.6	-5.5	2.8	45.2*	3.3
CC(C)N(C(=O)Cn1c(-c2ccccc2Cl)nc2ccccc21)c1ccccc1	-0.1	25.8*	-4.9	0.3	13.8	-3.0
O=S(=O)(NC1CC1)c1ccc(Cl)cc1F	-0.3	-2.1	-3.1	9.6	9.6	-0.3
